Results taken from PubChem BioAssay (NCI).
The panel holds about 79,000 compounds, 15% with a hit somewhere; the sample as a whole holds those more often. Cut-off read from the data, not from the text of the source: active = growth inhibition above about 70%; inactive = the rest.

Key:
[1] = NCI Yeast Anticancer Drug Screen. Data for the rad50 strain (AID 155);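 note: 0% = growth of vehicle-only cultures of the same strain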; conditions: S. cerevisiae rad50 strain growth inhibition; at 50.0 µM; stronger effect = higher value
Procedure, shortened: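 Growth of the mutant yeast was measured after compound exposure and referenced to vehicle-treated cultures.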

[2] = NCI Yeast Anticancer Drug Screen. Data for the mec2-1 strain (AID 157); conditions: S. cerevisiae mec2-1 strain, at 50.0 µM, stronger effect = higher value
Procedure, shortened: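 Vehicle-treated cultures served as reference for growth inhibition of compound-exposed mec2-1 yeast.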

[3] = NCI Yeast Anticancer Drug Screen. Data for the sgs1 mgt1 strain (AID 161);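 note: 0% = growth of cultures given vehicle only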; conditions: S. cerevisiae sgs1 mgt1 strain, at 50.0 µM, stronger effect = higher value
Procedure, shortened: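 Test agents were incubated with a DNA-repair-mutant yeast strain. Growth was then read and compared against vehicle-treated controls.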

[4] = NCI Yeast Anticancer Drug Screen. Data for the cln2 rad14 strain (AID 165);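 note: 0% = growth equal to vehicle treated cultures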; conditions: S. cerevisiae cln2 rad14 strain, at 50.0 µM, stronger effect = higher value
Procedure, shortened: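 Each compound was tested on cln2 rad14 yeast. Inhibition of growth was calculated against vehicle-exposed controls.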

[5] = NCI Yeast Anticancer Drug Screen. Data for the bub3 strain (AID 167); conditions: S. cerevisiae bub3 mutant strain, at 50.0 µM, stronger effect = higher value
Procedure, shortened: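 Whole-cell yeast assay. The mutant strain was incubated with compounds, and growth inhibition was determined by comparison with vehicle-treated cells.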

[6] = NCI Yeast Anticancer Drug Screen. Data for the mlh1 rad18 strain (AID 175); conditions: S. cerevisiae mlh1 rad18 strain growth inhibition; at 50.0 µM; stronger effect = higher value
Procedure, shortened: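 Vehicle-treated cultures served as the reference for growth inhibition in a yeast strain carrying DNA damage repair alterations exposed to each compound.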

Measured: growth inhibition

O=C1c2c(ccc3c2CCCC3)CC12Cc1ccccc1C2
inactive: [1] 8.9% | [2] -4.45% | [3] 9.25% | [4] -2.75% | [5] 4.8% | [6] 4.7%

Nc1cc(Cl)ccc1N1C(=O)C=CC1=O
inactive: [1] -26.6% | [2] -14.8% | [3] 1.25% | [4] -6.25% | [5] -9.1% | [6] 18.6%

Cc1occc1C(=S)Nc1ccc(Cl)c(OCC(=O)OC(C)(C)C)c1
inactive: [1] 49% | [2] 50.6% | [3] 49.2% | [4] 40.2% | [5] 46.6% | [6] 38.9%

O=C1C2=C(c3ccccc31)C(c1ccc(Cl)cc1)N1C(=O)CCSC1=N2 (stereo unspecified)
inactive: [1] 24.7% | [2] 10.6% | [3] 1.9% | [4] 8.25% | [5] 27.1% | [6] 25.3%

COc1ccc(NC(C)=O)c(C(=O)CCNC(C)=O)c1
inactive: [1] -5.85% | [2] -15.4% | [3] -31.1% | [4] -7.4% | [5] -40% | [6] -23.4%

Cc1nc2ccccc2c(=O)n1NC(=S)Nc1ccc(Cl)cc1
inactive: [1] 3.6% | [2] -31.2% | [3] 4.25% | [4] -23.6% | [5] -18.4% | [6] -14.9%

O=C(O)C1CCC(C(=O)O)CC1.[NH-]C1CCCCC1[NH-].[Pt+2] (stereo unspecified)
inactive: [1] 45.6% | [2] -29.9% | [3] -1.15% | [4] 6.9% | [5] -19.9% | [6] -70.4%

O=S(=O)(/C=C/c1ccc(F)cc1)Cc1ccccc1
inactive: [1] -3.2% | [2] -15.6% | [3] 0.65% | [4] 12.9% | [5] -4% | [6] 11.7%

Cc1cc(=O)[nH]c(=O)[nH]1
inactive: [1] 5.85% | [2] -7.55% | [3] -16.6% | [4] -4.15% | [5] -17.7% | [6] -5.4%

CCCCCCCCCCCCCCCC[Si](Cl)(Cl)Cl
inactive: [1] -0.6% | [2] -10.7% | [3] -5.85% | [4] -22.6% | [5] 2.95% | [6] 10.1%

CC(=O)OC1CCC2(C)OC(=O)CC2C1 (stereo unspecified)
inactive: [1] 2.2% | [2] 8.55% | [3] 6.9% | [4] -41.9% | [5] 9.6% | [6] 1.4%

O=c1/c(=C/c2ccccc2O)sc2nc3ccccc3n12
inactive: [1] 9.65% | [2] -42.2% | [3] 18.9% | [4] 15% | [5] 10.4% | [6] 20.9%

O=C(COc1ccc(Cl)c(Cl)c1)NCc1cccc([N+](=O)[O-])c1
inactive: [1] 4.9% | [2] -15.8% | [3] -8.4% | [4] 2.2% | [5] 14.9% | [6] 34%

O=C1OC(C(Cl)(Cl)Cl)Nc2ccccc21 (stereo unspecified)
inactive: [1] 13.8% | [2] -19.8% | [3] 9.35% | [4] 15.6% | [5] 19.4% | [6] 12.9%

CCC(OC(C)=O)c1ccccc1 (stereo unspecified)
inactive: [1] 12.8% | [2] 17.2% | [3] 11.5% | [4] 6.45% | [5] 27.4% | [6] 1.5%

CCOC(=O)c1c[nH]c(C(=O)OCC)c1C
inactive: [1] 14.4% | [2] 6.6% | [3] 4.2% | [4] -59.9% | [5] -4.5% | [6] 14.2%

Cc1ccc(Cl)c(NC(=O)c2ccccc2Cl)c1
inactive: [1] 6.2% | [2] 8.2% | [3] 18.8% | [4] -8% | [5] 12.4% | [6] 30.9%

COc1cc(C)c(/C=C/C(=O)N2C(=O)OC[C@@H]2c2ccccc2)c(C)c1
inactive: [1] 4.35% | [2] -8.75% | [3] 21.1% | [4] 26.9% | [5] 19.1% | [6] 18.2%

CCOc1c(N=Nc2ccccc2[N+](=O)[O-])c(C)nn1C(N)=S
inactive: [1] -6.5% | [2] -5.95% | [3] 24.5% | [4] -26.8% | [5] -20.9% | [6] 17.4%

CC(C)[C@@H]1CC[C@@H](C)C[C@H]1OC(=O)c1c2n(c3ccccc13)C[C@H]1OC(C)(C)O[C@@H]21
inactive: [1] 5.15% | [2] -6.65% | [3] 7.4% | [4] 22.9% | [5] 15.2% | [6] -46.2%

CC1=C(C(=O)NCc2ccccc2)C(c2cccc([N+](=O)[O-])c2)C(C(=O)NCc2ccccc2)=C(C)N1
inactive: [1] 19.6% | [2] 17.2% | [3] 9.05% | [4] 22.7% | [5] 19.2% | [6] 33.7%

C/C=C(\Cl)C=O
inactive: [1] 12.4% | [2] 5% | [3] -22.9% | [4] -9.7% | [5] 3.5% | [6] 11.2%

c1ccc(C2=NN3CN(N2)c2ccccc2OCCCOc2ccccc23)cc1
inactive: [1] -25.2% | [2] 2.05% | [3] -5.55% | [4] 12.8% | [5] 18.3% | [6] 6.25%

COc1ccc(/C=C/Cc2cc3c(cc2OC(C)=O)OCO3)cc1
inactive: [1] 11.8% | [2] 0.4% | [3] 26.1% | [4] -8.4% | [5] 33% | [6] 12.4%

CC(C)OC(=O)C1CCC(=O)N1 (stereo unspecified)
inactive: [1] 12.1% | [2] -6.25% | [3] -7.4% | [4] -84.1% | [5] 19% | [6] -20.4%

COc1cc(C(c2ccc(N(Cc3ccccc3)Cc3ccccc3)cc2NC(C)=O)c2ccc(N(Cc3ccccc3)Cc3ccccc3)cc2NC(C)=O)ccc1O
inactive: [1] 2.75% | [2] 2.05% | [3] -11.4% | [4] -8.2% | [5] -5.1% | [6] 38.2%

CCC(C)(O)c1cn(-c2cccc(S(=O)(=O)O)c2)nn1 (stereo unspecified)
inactive: [1] -9.3% | [2] -10.2% | [3] -8.05% | [4] 5.95% | [5] -8.65% | [6] -8.35%

O=C(c1cccc(C(=O)N(c2ccccc2)C2CCCCC2)c1)N(c1ccccc1)C1CCCCC1
inactive: [1] -2.65% | [2] -6.35% | [3] -1.55% | [4] -6.65% | [5] -1.3% | [6] -27.9%

CCOc1ccc(N=C2NC(=O)C(CC(=O)Nc3ccc(Cl)cc3Cl)S2)cc1 (stereo unspecified)
inactive: [1] 15% | [2] 15.3% | [3] -7.4% | [4] -51.9% | [5] -6% | [6] 27.2%

c1cc2nc(c1)CSCCCCCCCCSC2
inactive: [1] -3.25% | [2] 41% | [3] 17.8% | [4] -10.1% | [5] 55% | [6] 36%

COC(=O)CCCN1C(=O)c2ccccc2C1=O
inactive: [1] -8.15% | [2] -12.7% | [3] -20.8% | [4] -69.8% | [5] 5.6% | [6] -3.95%

CC(O)(C(=O)O)C(NC(=O)c1ccccc1)C(=O)O (stereo unspecified)
inactive: [1] 12.2% | [2] 6.2% | [3] -2.5% | [4] 6.3% | [5] 11.1% | [6] 2.45%

Nc1ncnc2c1nnn2C1C=CC(COS(N)(=O)=O)C1 (stereo unspecified)
inactive: [1] 12.2% | [2] 3.75% | [3] 3.7% | [4] -6% | [5] 8.25% | [6] 18.6%

CN1C(=O)CC2C(=O)N(Cc3ccccc3)C(=O)C2C1=O (stereo unspecified)
inactive: [1] 14% | [2] -4% | [3] -0.8% | [4] 11.6% | [5] 1.3% | [6] -2.85%

Cc1cc(C)[n+](C)c2cc3ccccc3cc12
inactive: [1] 26.4% | [2] -20.2% | [3] 20.9% | [4] 44.2% | [5] -8.55% | [6] -28.5%

C#CC1(c2ccccc2)OCCO1
inactive: [1] 21.9% | [2] 17.4% | [3] 16.3% | [4] 4.55% | [5] -13.2% | [6] 27.4%

CC(=O)C=NCC(=O)O
inactive: [1] -2.45% | [2] -3.4% | [3] -32.2% | [4] -24.8% | [5] -26.6% | [6] -8.8%

Cc1cc(Cl)ccc1N1C(=O)C(=O)C(c2nc3ccccc3s2)C(=O)C1=O
inactive: [1] -4.1% | [2] 13.7% | [3] 17.9% | [4] -6.1% | [5] 2.2% | [6] 12.5%

Cc1nc(N=C(N)N)nc2ccccc12
inactive: [1] 3.4% | [2] -8.45% | [3] 10.7% | [4] 16.8% | [5] 2.65% | [6] 14.2%

O=S1(=O)C2CCC(Br)C1CCC2Br (stereo unspecified)
inactive: [1] 9.65% | [2] 13.8% | [3] 7.65% | [4] 14.2% | [5] -2.65% | [6] 10.9%

COc1ccc(/C=C2/C(=O)N(c3ccccc3)N=C2C)cc1
inactive: [1] 22.2% | [2] -2.2% | [3] 17.3% | [4] 0.4% | [5] 16.7% | [6] 22.1%
